A selection: hits, their analogues and other compounds. The true share with any hit is near 10%.
G9a inh = qHTS Assay for Inhibitors of Histone Lysine Methyltransferase G9a. Potency, µM (top dose mostly 102 µM), inactives show at the highest dose activity, negative = inhibition, actives largely listed as inhibitors. hit rate 8.8% among 350,000. Histone-lysine N-methyltransferase EHMT2 (Homo sapiens), Q96KQ7. G9a H3K9 monomethylation, AlphaScreen, 2 h. AID 504332, 2011; also: % is scaled to controls: 0 for no effect and ±100 for the full control effect; nearly all actives have a fitted effect of over 75% in size
Target sequence (Q96KQ7 913-1193 limits assumed): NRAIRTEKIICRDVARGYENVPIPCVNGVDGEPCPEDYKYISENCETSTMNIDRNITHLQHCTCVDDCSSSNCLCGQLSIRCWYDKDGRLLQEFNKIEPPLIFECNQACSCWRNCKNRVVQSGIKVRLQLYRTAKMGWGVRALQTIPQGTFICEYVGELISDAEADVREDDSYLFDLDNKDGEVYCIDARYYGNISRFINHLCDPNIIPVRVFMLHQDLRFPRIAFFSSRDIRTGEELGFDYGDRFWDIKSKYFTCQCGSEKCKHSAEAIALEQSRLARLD
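Methyltransferase reactions run at room temperature for 2 h (20 nM enzyme, 500 nM biotin-H3K9 peptide, 20 uM SAM) after a 15 min compound preincubation; product detected by AlphaScreen beads and anti-H3K9me1 antibody.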
HP1b binding inh = HTS for Inhibitors of HP1-beta Chromodomain Interactions with Methylated Histone Tails. Chromobox protein homolog 1 (Homo sapiens), P83916. Potency, µM (series often up to 114 µM), for inactives: top-dose activity change, negative = inhibition, usual class: inhibitors. AID 540317, 2011. hit rate 0.56% among 390,000. AlphaScreen HP1-beta / biotin-H3K9me3 peptide binding; also: nearly all actives have a fitted effect of over 70% in size
Target sequence (P83916 whole entry, looked up): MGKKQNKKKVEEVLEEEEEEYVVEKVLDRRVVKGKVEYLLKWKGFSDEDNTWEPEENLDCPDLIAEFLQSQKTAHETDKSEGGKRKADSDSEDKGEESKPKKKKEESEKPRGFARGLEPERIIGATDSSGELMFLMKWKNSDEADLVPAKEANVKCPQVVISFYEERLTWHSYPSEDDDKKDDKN
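HP1-beta protein (50 nM final) preincubated 30 min at room temperature with biotinylated H3(1-18)K9me3 peptide (50 nM) in PBS pH 7.4, 0.01% Tween-20, then compound added for 30 min. AlphaScreen streptavidin donor/nickel chelate acceptor beads (10 ug/mL final), 30 min dark, luminescence read.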
BAZ2B block = qHTS Assay for Inhibitors of BAZ2B | AlphaScreen BAZ2B-H3K14Ac peptide displacement | Potency, µM (highest dose often 114 µM), inactives show top-dose activity change, negative = inhibition, usual class: inhibitors | hit rate 4.4% among 360,000 | AID 504333, 2011; also: % is scaled to controls: 0 for no effect and ±100 for the full control effect; nearly all actives have a fitted effect of over 60% in size
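Compounds, titrated to a top concentration of 110 uM, were incubated 30 min at room temperature with preformed BAZ2B/acetyl-K14 H3 peptide complex (50 nM each). Proximity signal was measured by AlphaScreen after 20 min with beads.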
JMJD2A Tudor inh = qHTS Assay for Inhibitors of JMJD2A-Tudor Domain; Potency, µM (top dose mostly 114 µM), for inactives: at the top dose activity change, negative = inhibition, usual class: inhibitors; Lysine-specific demethylase 4A (Homo sapiens), O75164; AlphaScreen JMJD2A-Tudor / H3K4me3 peptide binding; hit rate 4.4% among 390,000; also: % is scaled to controls: 0 for no effect and ±100 for the full control effect; nearly all actives have a fitted effect of over 50% in size
GLS inh = qHTS for Inhibitors of Glutaminase (GLS). Potency, µM (series often up to 45.5 µM), for inactives: at the top dose activity change, negative = inhibition, actives largely listed as inhibitors. GLS enzymatic activity, qHTS titration. Glutaminase kidney isoform, mitochondrial (Homo sapiens), O94925. hit rate 0.21% among 410,000; also: % is scaled to controls: 0 for no effect and ±100 for the full control effect
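Two-point fluorescence kinetic (t0, 30 min RT) for hKGA; glutamate detected via glutamate oxidase–HRP–Amplex Red. Substrate: 1 mM L-glutamine solution; buffer 45 mM KH2PO4, pH 8.2.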
* = called active by the depositor; ? = inconclusive; nt = no result given; ! = repeats disagree; [ ] = remark or other dose. Calls follow the shape of the dose curve; as a rule, active = well fitted curve in the direction sought with a large enough effect; inconclusive = small, poorly fitted or top-dose-only effect, or another doubt; inactive = no such curve, though single readings can be large; an effect the other way counts as inactive or inconclusive. Potency is read from the fitted curve at half-maximal effect.

SMILES	G9a inh	HP1b binding inh	BAZ2B block	JMJD2A Tudor inh	GLS inh
Cc1ccc(C(=O)c2c(C)oc3c2C(=O)C(=O)c2ccccc2-3)cc1	?	17.8µM*	31.6µM*	44.7µM*	0.0%
Cc1cc(=O)[nH]c2ccccc12	-11.7%[59 µM]	59.6%	-4.1%	-7.5%	8.6%
CCOC(=O)C1CCCN(C(=O)c2ccc(C)c(NC(=O)c3nsc4ccccc34)c2)C1 (stereo not given)	18.6%[59 µM]	12.9%[57 µM]	3.8%	-16.6%	0.9%
O=C(CN1C(=O)c2ccccc2C1=O)Nc1ccccc1	17.8%	25.7%	7.2%	-10.3%	18.8%
COc1ccc(NC(=S)Nc2ccccc2OC)c(OC)c1	-15.6%[59 µM]	?	-10.4%	?	36.9%
c1ccc2c(c1)Nc1cc3ccccc3cc1S2	39.8µM*	2.2%	-30.4%	-27.8%	-4.0%
CC(=O)Nc1nc2ccccc2n1CCN1CCOCC1	?	-12.7%	-36.9%	4.47µM*	4.2%
Cc1nnc(SCC(=O)NCc2ccco2)[nH]c1=O	50.1µM*	13.3%	1.7%	-31.1%	3.4%
COc1cc(C(=O)O)ccc1OCc1ccncc1	44.7µM*	31.3%	-19.5%	1.0%	-22.5%
CCc1c(O)nc(SCC(=O)NCc2ccco2)[nH]c1=O	4.1%	12.2%	-8.3%	-25.7%	33.5%
COc1cc(/C=N/N=C2\CC3CCC2(C)C3(C)C)ccc1O (stereo not given)	-4.1%[59 µM]	-7.0%	-30.1%	-19.9%	8.6%
C=CCNC(=O)c1ccccc1NS(=O)(=O)c1ccc(OC)c(C(=O)N2CCOCC2)c1	?	6.9%	4.0%	-2.8%	-21.6%
COc1cc(OC)c(C=NNC(=S)NC23CC4CC(CC(C4)C2)C3)c(OC)c1	nt	-22.6%	nt	-34.7%	8.5%
COC(=O)[C@H](C)NC(=O)Nc1ccccc1C(F)(F)F	-0.6%[59 µM]	35.8%	-1.7%	-3.7%	0.5%
NC(=O)CN1CCN(CCN2C(=O)c3cccc4cccc(c34)C2=O)CC1	-11.3%	8.1%	-16.8%	-5.6%	-2.0%
Clc1ss/c(=N\c2ccccn2)c1Cl	1.78µM*	17.7%	39.8µM*	-10.7%	0.3%
COc1ccc(Cn2nnnc2C(c2ccc(N(C)C)cc2)N2CCC(C(N)=O)CC2)cc1 (stereo not given)	12.6µM*	?	50.1µM*	?	6.7%
O=C(CCCn1ccc2cc(S(=O)(=O)N3CCCC3)ccc21)NCc1ccc(Cl)cc1	-4.8%[59 µM]	-2.7%	-18.4%	-16.9%	-0.6%
c1ccc(-c2nn3c(C4CCCCC4)nnc3s2)nc1	8.0%	19.6%	6.9%	-1.7%	3.1%
O=C(NC(=S)N1CCN(c2ccccn2)CC1)c1ccccc1	39.8µM*	12.1%	-7.8%	-13.9%	23.3%
Cc1ccc(Nc2ccc(C(=O)N3CCCC3)cn2)c(C)c1	5.7%[59 µM]	5.1%	-4.0%	-6.1%[11.4 µM]	0.0%
Cn1c2ccccc2c2nnc(SCC(=O)Nc3ccccc3F)nc21	-3.3%[0.501 µM]	37.0%	6.9%	-8.1%	1.1%
CC1=NN(c2nc(-c3ccc(C)cc3)cs2)C(=O)C1N=Nc1cccc(O)c1 (stereo not given)	39.8µM*	?	?	14.1µM*	?
Cc1onc(-c2c(F)cccc2Cl)c1C(=O)N1CCCc2ccccc21	4.9%[59 µM]	40.0%	-2.7%	-1.0%	5.1%
CCOC(=O)c1ccccc1NC(=O)c1ccc2nccnc2c1	-27.1%	-10.7%	nt	50.1µM*	-2.8%
SMILES	G9a inh	HP1b binding inh	BAZ2B block	JMJD2A Tudor inh	GLS inh
COc1ccc(C2C(C(=O)c3ccco3)=C(O)C(=O)N2CCc2ccccc2)cc1OC (stereo not given)	50.1µM*	-5.6%	-35.2%	79.4µM*	28.4%
COc1ccc(S(=O)(=O)N2CCOC2CNC(=O)C(=O)NCCc2ccccc2OC)cc1C (stereo not given)	-1.5%	11.8%	3.1%	-27.5%	-1.4%
CCOC(=O)CSc1nc(-c2ccc(OCC)cc2)cc(C(F)(F)F)c1C#N	49.2%[59 µM]	44.2%	?	8.9%	1.0%
COC(C(=O)Nc1c(F)cccc1F)c1ccccc1 (stereo not given)	-6.7%	23.0%	2.2%	-1.0%	-4.0%
COc1cc(/C=N/NC(=O)C2=NNC(=O)C2C)ccc1O (stereo not given)	?	4.9%	?	?	19.9%
COc1ccc(-c2nc3sc(CCNC(=O)c4ccc(Br)o4)c(C)n3n2)cc1	-1.5%[59 µM]	27.4%	-23.5%	-18.5%	-9.3%
CCOc1ccc(-n2c(C)c(C(=O)OC)c3cc(O)ccc32)cc1	nt	3.4%	?	-24.3%	4.0%
COc1ccc(OCC(=O)Nc2nc3c(s2)CCCC3)cc1	50.1µM*	-3.7%	?	?	-0.8%
CCOC(=O)c1cc2c(C)n(-c3ccc(C)cc3)c(C)c2ccc1=O	nt	?	44.7µM*	?	-3.1%
OCCN=c1cc(-c2ccccc2)oc2ccc(Cl)cc12	-14.8%[0.501 µM]	12.1%	?	-22.2%	7.5%
COc1ccc(N2CCN(C(CNC(=O)c3cccs3)c3ccco3)CC2)cc1 (stereo not given)	44.7µM*	?	?	?	31.7%
Cn1c(=O)c2[nH]c(-c3ccccc3)c(O)c2n(C)c1=O	2.24µM*	26.2%	10.6%	-6.6%	32.9%
S=C(NCCCc1cnc[nH]1)NCCCN(Cc1ccc(Cl)c(Cl)c1)c1ccccn1	nt	nt	nt	44.7µM*	nt
O=C(Nc1ccc(N2CCOCC2)cc1)c1ccc2nc(-c3ccco3)c(-c3ccco3)nc2c1	?	38.5%	-3.5%	-19.2%	2.8%
CC(C)NC(=O)c1ccc2c(=O)n(C3CCCC3)c(=S)[nH]c2c1	24.4%[59 µM]	15.3%	7.6%	-11.2%	4.9%
O=C(NCc1ccccc1)c1ccc2nc(-c3ccco3)c(-c3ccco3)nc2c1	1.78µM*	-94.1%	50.1µM*	20µM*	-20.1%
NC(=NC1C2CC3CC(C2)CC1C3)Nc1ccc(I)cc1 (stereo not given)	28.2µM*!	nt	nt	nt	nt
CCOc1ccc(-c2nonc2NC(=O)c2oc3cc(Br)ccc3c2C)cc1	0.7%[59 µM]	46.8%	-3.4%	39.8µM*	-11.9%
Cc1ccc(NS(=O)(=O)c2ccc(OCC(N)=O)cc2)cc1	-6.4%	19.5%	-20.6%	5.6%	-5.6%

Source: PubChem BioAssay (National Center for Advancing Translational Sciences (NCATS))
